# Results as given in the supplement of paper PMC10849652.
# Targets with a hit are over-represented here; the source holds about 8,800 in all. About 0.5% of all pairs of compound and target were hits. A number with no mark means an inactive call.
# Columns and labels:
# Experiment in all cases: log2 fold change, soluble protein after heating vs DMSO (PISA); higher = thermal stabilisation; K562 lysate, 10 uM; active = over 0.2 and 3.5 SD of the protein, either way, in both replicates (recomputed)
# [1] = compound: CC(C)(C)Cn1c(N)nc2ccc(-c3[nH]c(C(C)(C)C)nc3-c3ccc(F)cc3)nc21 [ralimetinib]
# How it was run: (§1)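 K562 pellets were dounce-homogenised in PBS pH 7.4 with 1 mM MgCl2, and the crude extract at 1 mg/mL protein was treated with 10 μM compound for 30 min. Aliquots were heated for 3 min across 48°C-58°C, pooled, and brought to 0.5% NP-40 at 4°C; soluble protein was the supernatant after 21,000xg for 90 min. Soluble protein was quantified by TMTpro 16plex LC-MS/MS with channel sums equalised, and reported as log2 fold change in thermal stability against DMSO controls, with values from duplicates.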
# [2] = compound: CC(C)(O)CC(=O)NCCn1ccc2ncnc(Nc3ccc(Oc4cccc(C(F)(F)F)c4)c(Cl)c3)c21
# How it was run: as §1
# [3] = compound: CC(C)C1=C2N=C(C=C(N2N=C1)NCC3=CC=CC=C3)NCCCCCCN
# How it was run: as §1
# [4] = compound: CC1=C(C(CC(=O)N1)C2=CC=C(C=C2)C(F)(F)F)C(=O)NC3=C(C=C4C(=C3)C=NN4)F
# How it was run: as §1
# [5] = compound: CC1=C(C2=C(C=C1)C(=O)C3=CC=CC=C3N2CCCN)C
# How it was run: as §1
# [6] = compound: CC1=C(C=C(C=C1)NC(=O)C2=CC(=CC=C2)C(C)(C)C#N)NC3=CC4=C(C=C3)N=CN(C4=O)C
# How it was run: as §1
# [7] = compound: CC1=C(C=C(C=C1)NC(=O)C2=CC(=CC=C2)N(C)C)NC(=O)C3=CC=C(C=C3)O
# How it was run: as §1
# [8] = compound: CCn1c(C(=O)N(C2CC2)C2CC2)cc2c3c(ncn3C)c(Nc3cc(C)n(C)n3)nc21
# How it was run: as §1
# [9] = compound: CN1CCN(CCOc2cc(OC3CCOCC3)c3c(Nc4c(Cl)ccc5c4OCO5)ncnc3c2)CC1 [saracatinib]
# How it was run: as §1
# [10] = compound: CN1CCN(c2nc(C3=C(c4c[nH]c5ccccc45)C(=O)NC3=O)c3ccccc3n2)CC1 [sotrastaurin]
# How it was run: as §1
# [11] = compound: C=CC(=O)N1CCC[C@@H](n2nc(-c3ccc(Oc4ccccc4)cc3)c3c(N)ncnc32)C1 [ibrutinib]
# How it was run: as §1
# [12] = compound: CC(=O)c1cnc2ccc(-c3cc(Cl)c(O)c(Cl)c3)nc2c1N[C@H]1CC[C@H](CN(C)C)CC1
# How it was run: as §1
# [13] = compound: CC1=CC=C(C=C1)SC2=C3C=C(SC3=CN=C2)C(=O)N
# How it was run: as §1
# [14] = compound: CCCS(=O)(=O)Nc1ccc(F)c(C(=O)c2c[nH]c3ncc(-c4ccc(Cl)cc4)cc23)c1F [vemurafenib]
# How it was run: as §1
# [15] = compound: CCCS(=O)(=O)Nc1ccc(F)c(C(=O)c2c[nH]c3ncc(Cl)cc23)c1F
# How it was run: as §1
# [16] = compound: CCN(CCCOc1ccc2c(Nc3cc(CC(=O)Nc4cccc(F)c4)[nH]n3)ncnc2c1)CCOP(=O)(O)O [barasertib]
# How it was run: as §1
# [17] = compound: CC[C@@H]1C(=O)N(C)c2cnc(Nc3ccc(C(=O)N[C@H]4CC[C@H](N5CCN(CC6CC6)CC5)CC4)cc3OC)nc2N1C(C)C [volasertib]
# How it was run: as §1
# [18] = compound: CC[C@@H]1C(=O)N(C)c2cnc(Nc3ccc(C(=O)NC4CCN(C)CC4)cc3OC)nc2N1C1CCCC1
# How it was run: as §1
# [19] = compound: CCn1cc(-c2ccnc3[nH]c(-c4cccc(CN(C)C)c4)cc23)c(-c2ccc(NC(=O)N(C)C)cc2)n1
# How it was run: as §1
# [20] = compound: CN1CCC(CNc2ccc3ncc(-c4cccc(OC(F)(F)F)c4)n3n2)CC1
# How it was run: as §1
# Chain of UniProt Q9Y2D2 (Q9Y2D2 whole entry, looked up): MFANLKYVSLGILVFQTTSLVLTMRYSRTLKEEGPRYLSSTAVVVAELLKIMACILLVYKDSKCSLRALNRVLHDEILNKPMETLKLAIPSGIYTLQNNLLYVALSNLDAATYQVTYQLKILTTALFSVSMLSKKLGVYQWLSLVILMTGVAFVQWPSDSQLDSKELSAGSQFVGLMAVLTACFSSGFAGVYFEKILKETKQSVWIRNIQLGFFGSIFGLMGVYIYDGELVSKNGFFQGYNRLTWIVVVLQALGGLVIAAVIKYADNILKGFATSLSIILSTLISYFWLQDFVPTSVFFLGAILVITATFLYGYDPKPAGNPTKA
# Chain of UniProt Q9Y2H1 (Q9Y2H1 whole entry, looked up): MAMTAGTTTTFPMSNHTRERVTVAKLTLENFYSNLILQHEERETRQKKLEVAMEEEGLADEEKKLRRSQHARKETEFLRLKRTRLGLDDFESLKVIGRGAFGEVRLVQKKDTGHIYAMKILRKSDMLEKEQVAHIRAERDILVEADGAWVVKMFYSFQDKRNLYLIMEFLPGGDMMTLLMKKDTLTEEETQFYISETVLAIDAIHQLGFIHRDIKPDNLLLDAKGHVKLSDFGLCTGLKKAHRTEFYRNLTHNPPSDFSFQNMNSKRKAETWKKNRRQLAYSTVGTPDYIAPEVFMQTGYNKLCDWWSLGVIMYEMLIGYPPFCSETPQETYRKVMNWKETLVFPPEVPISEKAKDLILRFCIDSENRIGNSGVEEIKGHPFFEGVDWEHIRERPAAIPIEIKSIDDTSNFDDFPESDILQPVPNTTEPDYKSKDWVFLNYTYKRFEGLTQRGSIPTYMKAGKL
# Chain of UniProt O60906 (O60906 whole entry, looked up): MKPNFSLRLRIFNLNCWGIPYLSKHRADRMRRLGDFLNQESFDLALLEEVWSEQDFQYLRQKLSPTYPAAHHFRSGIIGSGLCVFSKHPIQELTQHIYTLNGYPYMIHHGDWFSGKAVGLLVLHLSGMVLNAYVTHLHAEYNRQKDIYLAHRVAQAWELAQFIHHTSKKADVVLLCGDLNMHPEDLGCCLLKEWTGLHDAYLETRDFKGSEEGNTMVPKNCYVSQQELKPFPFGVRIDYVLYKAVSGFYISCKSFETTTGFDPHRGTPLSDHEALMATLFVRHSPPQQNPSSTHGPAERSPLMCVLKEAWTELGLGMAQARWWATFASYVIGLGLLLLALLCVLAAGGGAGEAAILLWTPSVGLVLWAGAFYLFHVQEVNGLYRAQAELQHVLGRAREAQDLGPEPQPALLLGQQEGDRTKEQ
# Chain of UniProt Q96CQ1 (Q96CQ1 whole entry, looked up): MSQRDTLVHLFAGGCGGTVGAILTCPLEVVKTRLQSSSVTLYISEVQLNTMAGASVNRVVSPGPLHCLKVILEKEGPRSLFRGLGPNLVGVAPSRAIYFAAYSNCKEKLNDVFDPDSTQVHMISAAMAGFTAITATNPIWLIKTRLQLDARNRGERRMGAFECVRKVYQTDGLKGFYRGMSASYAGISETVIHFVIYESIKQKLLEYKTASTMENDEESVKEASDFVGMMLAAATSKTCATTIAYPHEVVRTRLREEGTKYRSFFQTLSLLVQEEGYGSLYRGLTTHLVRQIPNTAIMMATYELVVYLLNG
# Chain of UniProt Q8IVJ1 (Q8IVJ1 whole entry, looked up): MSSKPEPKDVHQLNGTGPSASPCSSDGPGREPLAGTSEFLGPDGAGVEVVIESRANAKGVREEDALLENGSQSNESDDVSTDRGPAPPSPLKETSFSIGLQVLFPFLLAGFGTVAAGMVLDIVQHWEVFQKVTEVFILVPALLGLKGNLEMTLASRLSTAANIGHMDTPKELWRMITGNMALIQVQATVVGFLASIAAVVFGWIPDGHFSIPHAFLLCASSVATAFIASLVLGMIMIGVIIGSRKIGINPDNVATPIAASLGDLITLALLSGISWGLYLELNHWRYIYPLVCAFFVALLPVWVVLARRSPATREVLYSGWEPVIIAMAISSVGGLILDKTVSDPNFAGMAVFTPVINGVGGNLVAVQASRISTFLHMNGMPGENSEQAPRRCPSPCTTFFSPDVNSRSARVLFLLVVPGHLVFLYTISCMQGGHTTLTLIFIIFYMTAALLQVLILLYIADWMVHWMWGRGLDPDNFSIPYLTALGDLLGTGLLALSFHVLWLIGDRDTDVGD
# Chain of UniProt Q53T94 (Q53T94 whole entry, looked up): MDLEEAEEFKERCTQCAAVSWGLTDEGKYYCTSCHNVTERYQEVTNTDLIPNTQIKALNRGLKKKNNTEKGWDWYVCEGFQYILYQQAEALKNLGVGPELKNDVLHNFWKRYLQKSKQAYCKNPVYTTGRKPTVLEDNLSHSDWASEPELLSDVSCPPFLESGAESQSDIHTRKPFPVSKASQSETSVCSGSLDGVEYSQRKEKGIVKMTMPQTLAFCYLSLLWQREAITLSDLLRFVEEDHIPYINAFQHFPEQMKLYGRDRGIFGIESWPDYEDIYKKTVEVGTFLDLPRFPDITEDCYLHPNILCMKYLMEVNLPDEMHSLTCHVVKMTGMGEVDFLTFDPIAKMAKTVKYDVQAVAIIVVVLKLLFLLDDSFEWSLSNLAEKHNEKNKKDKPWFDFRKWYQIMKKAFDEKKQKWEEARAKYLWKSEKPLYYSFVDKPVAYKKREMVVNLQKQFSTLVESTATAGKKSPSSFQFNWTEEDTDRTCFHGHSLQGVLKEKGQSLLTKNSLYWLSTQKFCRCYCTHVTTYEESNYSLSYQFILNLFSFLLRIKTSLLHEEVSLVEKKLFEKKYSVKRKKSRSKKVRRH
# Chain of UniProt Q96BI1 (Q96BI1 whole entry, looked up): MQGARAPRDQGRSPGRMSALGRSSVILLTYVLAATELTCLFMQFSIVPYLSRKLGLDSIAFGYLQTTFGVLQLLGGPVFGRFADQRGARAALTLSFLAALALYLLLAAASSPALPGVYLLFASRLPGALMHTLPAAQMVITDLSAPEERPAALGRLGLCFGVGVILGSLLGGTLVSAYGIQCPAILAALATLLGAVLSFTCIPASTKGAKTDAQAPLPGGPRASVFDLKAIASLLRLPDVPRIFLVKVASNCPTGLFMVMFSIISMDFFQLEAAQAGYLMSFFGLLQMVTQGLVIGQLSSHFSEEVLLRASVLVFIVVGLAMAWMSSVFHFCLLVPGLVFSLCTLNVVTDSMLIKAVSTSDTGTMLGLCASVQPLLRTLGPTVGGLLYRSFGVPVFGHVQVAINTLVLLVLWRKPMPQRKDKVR
# Chain of UniProt Q15464 (Q15464 whole entry, looked up): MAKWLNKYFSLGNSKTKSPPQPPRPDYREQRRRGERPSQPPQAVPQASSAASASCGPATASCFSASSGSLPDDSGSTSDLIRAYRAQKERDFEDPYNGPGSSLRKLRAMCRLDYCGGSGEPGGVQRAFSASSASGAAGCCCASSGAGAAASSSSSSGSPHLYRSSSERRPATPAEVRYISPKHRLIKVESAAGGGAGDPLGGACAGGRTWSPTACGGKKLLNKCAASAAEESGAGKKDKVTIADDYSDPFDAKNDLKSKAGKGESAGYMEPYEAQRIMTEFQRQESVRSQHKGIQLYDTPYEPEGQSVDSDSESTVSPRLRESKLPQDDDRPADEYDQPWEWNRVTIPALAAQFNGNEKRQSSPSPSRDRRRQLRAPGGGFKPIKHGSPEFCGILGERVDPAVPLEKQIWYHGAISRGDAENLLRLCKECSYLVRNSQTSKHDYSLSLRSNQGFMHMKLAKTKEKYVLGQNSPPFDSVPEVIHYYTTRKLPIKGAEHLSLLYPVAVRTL
# Chain of UniProt Q9P289 (Q9P289 whole entry, looked up): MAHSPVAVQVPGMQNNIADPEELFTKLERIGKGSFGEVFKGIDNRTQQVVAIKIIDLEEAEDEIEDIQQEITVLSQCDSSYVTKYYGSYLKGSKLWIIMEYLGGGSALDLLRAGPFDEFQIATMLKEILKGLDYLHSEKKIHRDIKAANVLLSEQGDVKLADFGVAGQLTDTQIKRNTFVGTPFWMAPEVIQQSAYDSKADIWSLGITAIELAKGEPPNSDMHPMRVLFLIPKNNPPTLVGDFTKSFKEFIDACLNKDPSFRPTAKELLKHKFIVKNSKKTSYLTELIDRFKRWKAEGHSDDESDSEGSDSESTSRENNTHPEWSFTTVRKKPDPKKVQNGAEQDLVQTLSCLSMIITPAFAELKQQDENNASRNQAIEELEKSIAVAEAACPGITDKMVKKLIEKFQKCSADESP
# Chain of UniProt Q07617 (Q07617 whole entry, looked up): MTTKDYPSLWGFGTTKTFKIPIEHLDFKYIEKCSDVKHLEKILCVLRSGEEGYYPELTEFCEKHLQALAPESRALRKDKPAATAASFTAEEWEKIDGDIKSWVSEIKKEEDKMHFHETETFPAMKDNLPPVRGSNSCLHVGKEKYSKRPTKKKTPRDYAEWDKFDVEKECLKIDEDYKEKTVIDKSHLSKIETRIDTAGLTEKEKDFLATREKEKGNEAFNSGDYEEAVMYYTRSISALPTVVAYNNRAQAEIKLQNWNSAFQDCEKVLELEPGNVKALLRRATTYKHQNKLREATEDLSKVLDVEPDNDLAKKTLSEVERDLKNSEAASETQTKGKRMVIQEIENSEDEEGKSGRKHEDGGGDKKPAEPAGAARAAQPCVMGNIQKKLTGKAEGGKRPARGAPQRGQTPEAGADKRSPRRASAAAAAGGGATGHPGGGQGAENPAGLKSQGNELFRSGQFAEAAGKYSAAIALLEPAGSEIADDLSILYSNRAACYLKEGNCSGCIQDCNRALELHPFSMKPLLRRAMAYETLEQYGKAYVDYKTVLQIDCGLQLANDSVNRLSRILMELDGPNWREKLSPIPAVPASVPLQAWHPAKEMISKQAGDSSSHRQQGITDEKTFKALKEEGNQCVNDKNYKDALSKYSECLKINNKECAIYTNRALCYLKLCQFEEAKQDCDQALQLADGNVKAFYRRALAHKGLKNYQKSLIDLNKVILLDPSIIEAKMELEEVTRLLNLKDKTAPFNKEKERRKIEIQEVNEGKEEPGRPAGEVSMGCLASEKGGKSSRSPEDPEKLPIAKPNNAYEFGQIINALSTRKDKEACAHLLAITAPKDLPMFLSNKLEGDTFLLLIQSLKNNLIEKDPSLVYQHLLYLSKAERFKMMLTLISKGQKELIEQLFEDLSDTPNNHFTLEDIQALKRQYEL
Target,log2 fold change [1],log2 fold change [2],log2 fold change [3],log2 fold change [4],log2 fold change [5],log2 fold change [6],log2 fold change [7],log2 fold change [8],log2 fold change [9],log2 fold change [10],log2 fold change [11],log2 fold change [12],log2 fold change [13],log2 fold change [14],log2 fold change [15],log2 fold change [16],log2 fold change [17],log2 fold change [18],log2 fold change [19],log2 fold change [20]
STK17B (UniProt O94768),0.104,-0.004,0.162,0.054,-0.102,0.147,0.07,-0.451,-0.002,0.057,,,,,,,,,,
TAOK2 isoform 2 (UniProt Q9UL54),,,,0.034,,,,,,,,,,,,,,,,
SPAG1 (UniProt Q07617),-0.017,-0.17,,,,0.15,0.079,0.083,,-0.02,0.034,0.282,-0.198,0.041,0.028,0.018,-0.137,,,
SLC12A6 isoform 2 (UniProt Q9UHW9),-0.01,0.017,-0.018,,0.027,0.063,-0.006,-0.021,0.042,0.057,,0.016,0.122,,0.009,,-0.178,0.053,,
STK38L (UniProt Q9Y2H1),-0.069,0.021,-0.019,-0.024,-0.019,0,0.056,-0.047,-0.058,-0.01,,,,,,,,-0.105,,
SKP2 (UniProt Q13309),0.137,0.045,0.058,-0.041,0.023,-0.097,-0.015,0.025,-0.011,0.032,,-0.137,-0.576 (active),0.417,0.093,,0.05,0.193,0.121,-0.008
STAR (UniProt P49675),-0.139,0.02,0.073,-0.027,-0.052,-0.049,-0.039,0.008,0.006,0.061,,,,0.02,,,,0.074,0.043,-0.03
SLU7 (UniProt O95391),-0.013,-0.018,0.045,-0.029,-0.015,0,-0.031,-0.004,0.093,-0.027,-0.084,,,-0.043,,-0.07,,0.062,-0.188,0.166
STK26 isoform 3 (UniProt Q9P289),,,,,-0.157,-0.146,,,-0.046,-0.119,,,,,,,,0.189,,
SMC4 (UniProt C9JJ64),,,,,,,,,,,-0.146,,,,,0.152,,,,
SNAPC2 (UniProt Q13487),0.002,-0.029,-0.032,-0.073,-0.071,-0.008,0.011,0.04,0.038,0.154,0.092,,,,,-0.211,,,0.039,0.048
TAF1B (UniProt Q53T94),0.043,-0.112,,0.419,-0.101,0.032,0.006,-0.039,0.045,0.055,-0.156,0.095,0.138,0.397,-0.217,0.11,-0.057,-0.212,-0.12,0.166
TAF11 (UniProt Q15544),0.027,0.008,,0.015,0.115,0.052,0.072,0.086,-0.021,0.026,,-0.013,-0.114,-0.055,0.166,,0.037,0.14,-0.028,0.086
SLC22A18 (UniProt Q96BI1),,,0.049,,,0.02,,,,0.073,0.099,-0.047,0.011,0.026,0.046,-0.059,0.08,0.044,0.026,-0.032
SLC35A3 isoform 2 (UniProt Q9Y2D2),-0.027,0.234,-0.027,-0.133,,0.111,-0.025,-0.374,,-0.026,,-0.034,0.051,-0.024,-0.031,,0.005,0.056,-1.1 (active),0.336
STAU1 isoform 3 (UniProt O95793),,,0.028,0.012,,-0.064,,,,0.092,-0.094,,,,,0.014,,,-0.166,-0.016
SLC41A1 (UniProt Q8IVJ1),-0.003,0.112,-0.037,-0.023,,-0.081,0.09,0.035,,0.082,,0.007,0.041,,0.021,,-0.084,0.085,0.083,0.06
SHB (UniProt Q15464),0.023,-0.025,-0.009,,-0.01,0.023,-0.012,0.113,0.003,-0.003,,-0.023,0.05,,-0.049,,0.072,,-0.125,-0.162
SHC1 (UniProt P29353),,,,,,,,,,,,,,,,,,,-0.2,-0.114
SLC39A13 (UniProt Q96H72),0.004,-0.137,-0.003,,,,0.25,0.035,,,,,,,,,,,,
SLC25A36 (UniProt Q96CQ1),0.142,-0.048,0.1,0.044,-0.16,0.011,0.027,0.039,-0.001,-0.055,,-0.012,0.013,-0.272,0.007,,-0.045,0.113,-0.016,0.035
SMPD2 (UniProt O60906),-0.03,0.067,0.388,,0.077,,-0.113,-0.017,0.018,,,0.01,0.058,,0.179,,0.032,0.051,-0.003,-0.104
STK17A (UniProt Q9UEE5),,,,0.213,,,,,,,,,,,,,,,0.164,-0.109
SPA17 (UniProt Q15506),0.006,-0.098,,,0.051,-0.053,0.026,0.022,0.004,0.021,0.056,0.028,-0.058,-0.013,-0.004,0.021,0.09,0.005,-0.639 (active),0.245
SMARCA4 isoform 4 (UniProt P51532),0.051,-0.022,-0.337,0.093,-0.018,-0.107,0.192,-0.192,0.119,0.325,,0.044,0.041,,-0.047,,0.043,0.049,-0.086,0.057
TARDBP (UniProt K7EN94),,,,,,,,,,,,,,0.008,,,,-0.039,,
SNIP1 (UniProt Q8TAD8),,,,-0.062,,,,,,,,,,,,,,,,
SLCO4A1 (UniProt Q96BD0),,,,0.115,,,,,,,0.081,,,,,0.037,,,-0.015,0.042
